Bioassay records (PubChem)
JMJD2A Tudor – inhibitors of human JMJD2A Tudor domain | O75164 | AlphaScreen JMJD2A-Tudor / H3K4me3 peptide binding | Potency, µM (highest dose often 114 µM), hits mostly inhibitors | actives 4.4% (n = 390,000) | AID 504339; note: nearly all actives have a fitted effect of over 50% in size
HP1b chromo inh – inhibitors of HP1-beta chromodomain binding to methylated histone tails; P83916; AlphaScreen HP1-beta / biotin-H3K9me3 peptide binding; Potency, µM (top dose mostly 114 µM), usual class: inhibitors; actives 0.56% (n = 390,000); note: nearly all actives have a fitted effect of over 70% in size
Target sequence (P83916 whole entry, looked up): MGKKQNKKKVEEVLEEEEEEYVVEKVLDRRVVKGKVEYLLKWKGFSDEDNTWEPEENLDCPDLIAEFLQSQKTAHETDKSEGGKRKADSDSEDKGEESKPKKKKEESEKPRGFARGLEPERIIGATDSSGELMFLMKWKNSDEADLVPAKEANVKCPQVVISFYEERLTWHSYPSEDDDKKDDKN
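AlphaScreen: HP1-beta (50 nM) preformed 30 min with biotin-H3(1-18)K9me3 peptide (50 nM) in PBS pH 7.4, 0.01% Tween-20. Compound added for 30 min at RT, then streptavidin donor/nickel chelate acceptor beads (10 ug/mL) for 30 min.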
G9a block – G9a (human) methyltransferase inhibition; G9a H3K9 monomethylation, AlphaScreen, 2 h; Potency, µM (highest dose often 102 µM), usual class: inhibitors; actives 8.8% (n = 350,000); note: nearly all actives have a fitted effect of over 75% in size
Target sequence (Q96KQ7 913-1193 limits assumed): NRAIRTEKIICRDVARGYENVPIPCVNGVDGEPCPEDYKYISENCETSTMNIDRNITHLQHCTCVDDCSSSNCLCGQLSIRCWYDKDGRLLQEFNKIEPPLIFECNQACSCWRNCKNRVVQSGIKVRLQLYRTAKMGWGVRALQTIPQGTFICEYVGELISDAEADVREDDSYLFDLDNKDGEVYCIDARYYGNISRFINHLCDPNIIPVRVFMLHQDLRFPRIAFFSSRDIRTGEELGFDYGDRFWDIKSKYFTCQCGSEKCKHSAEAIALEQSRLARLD
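Methyltransferase reactions run at room temperature for 2 h (20 nM enzyme, 500 nM biotin-H3K9 peptide, 20 uM SAM) after a 15 min compound preincubation; product detected by AlphaScreen beads and anti-H3K9me1 antibody.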
GLS inh – inhibitors of human glutaminase (GLS); GLS enzymatic activity, qHTS titration; Potency, µM (series often up to 45.5 µM), hits mostly inhibitors; actives 0.21% (n = 410,000); AID 624170
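Glutamate formation by hKGA was monitored fluorometrically using coupled glutamate oxidase, HRP and Amplex Red. Substrate was added as 1 mM L-glutamine solution; incubation was 30 min at RT after an initial read.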
BAZ2B block – BAZ2B (human) inhibition | Q9UIF8 | Potency, µM (series often up to 114 µM), hits mostly inhibitors | actives 4.4% (n = 360,000) | AlphaScreen BAZ2B-H3K14Ac peptide displacement; note: nearly all actives have a fitted effect of over 60% in size
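Protein-peptide AlphaScreen: BAZ2B 50 nM, b-H3K14Ac 50 nM, 1x PBS pH 7.4 + 0.01% Tween-20. Preincubation 30 min RT; cpd 30 min RT (top 110 uM); beads 20 min RT, light-protected.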
Numbers stand for hits; - = inactive; ? = inconclusive; . = no result given; [ ] = another dose, or the depositor's remark. Most compounds without a hit are left out; they make up all but 10% or so of the library. Calls come from the whole dose curve; as a rule, active = well fitted curve in the direction sought with a large enough effect; inconclusive = small, poorly fitted or top-dose-only effect, or another doubt; inactive = no such curve, though single readings can be large; an effect the other way counts as inactive or inconclusive.

SMILES	JMJD2A Tudor	HP1b chromo inh	G9a block	GLS inh	BAZ2B block
CCN(CC)CCOC(=O)c1ccc(NC(=O)CCCN2C(=O)S/C(=C/c3ccc(OC)cc3)C2=S)cc1	?	?	39.8µM	-	?
Cc1cc(C(=O)N/N=C/c2cc([N+](=O)[O-])ccc2O)c2ccccc2n1	25µM	-	-	-	18µM
N=c1c2c(ncn1-c1ccccc1)Oc1ccc3ccccc3c1C2c1ccc2c(c1)OCCO2 (stereo not drawn)	22.4µM	.	.	.	.
CCOC(=O)C1CCC(CN(Cc2ccc(OC)cc2)S(=O)(=O)c2ccc(F)c(C(=O)Nc3c(C)cccc3C)c2)CC1 (stereo not drawn)	-	-	-	-	-
C=CCn1c(Cc2nc3ccc(Cl)cc3[nH]2)n[nH]c1=S	?	-	?	-	?
COc1ccc(-c2nc3ccccn3c2Nc2ccccc2C)cc1	56µM	?	.	.	.
Cc1cccc(NC(=O)c2ncn3c2C(=O)N[C@@H](C)C3)c1	.	.	.	-	.
O=C(NCC(=O)N1CCN(c2ccccc2O)CC1)C1CCCCC1	-	-	-	5.6µM	-
O=C(COC(=O)c1cccc(C(=O)OCC(=O)NC2CC2)n1)NC1CC1	?	-	14µM	-	.
CCn1c(=O)cc(C(=O)OC)sc1=Nc1ccc(F)c(F)c1	?	-	?	-	-
COc1ccc(C2CC(c3ccccc3)Oc3ccc(OC)cc32)cc1 (stereo not drawn)	?	-	.	.	.
CCc1nc2ccc(C(=O)NCc3ccc(N(C)C)cc3)cc2nc1CC	-	-	3.5µM	-	?
CCN1C[C@@H]2[C@@H]3C(=O)N(C)C(=O)[C@@H]3[C@](C)(C1=O)N2C(=O)c1ccc(C(F)(F)F)cc1	-	-	.	-	.
CC(C)Nc1nc(Cl)nc(N(C#N)CN2C(=O)c3ccccc3C2=O)n1	?	-	28µM	-	-
COc1ccc(CC(=O)N2CCN(c3ccccc3F)CC2)cc1OC	-	-	-	-	-
O=c1c2c([nH]n1-c1ccccc1)C[C@@H](C1CCCCC1)O[C@H]2c1ccc(F)cc1	.	.	.	-	.
COc1ccccc1C1C(C#N)=C(N)Oc2cc(C)n(Cc3ccccn3)c(=O)c21 (stereo not drawn)	-	-	35µM	-	?
CCOC(=O)c1c(C)[nH]c(C)c1S(=O)(=O)N(C)CC(=O)N1CCN(c2cccc(Cl)c2)CC1	?	-	-	-	-
COCCn1c(C)cc(/C=C2/NC(=O)N(Cc3ccc(C)cc3)C2=O)c1C	-	-	16µM	-	-
CCOc1cc(N2CCOCC2)c(OCC)cc1NC(=O)c1cc(S(=O)(=O)N2CCOCC2)ccc1Cl	?	-	50µM	-	?
O=C(O)c1cnn(-c2ccccc2)c1-c1ccncc1	-	-	50µM	?	?
Fc1ccc(NC(=S)NN=C2CCCCCC2)cc1	56µM	-	35µM	-	?
O=C(NCCC1=CCCCC1)c1[nH]c(C(F)(F)F)nc1-c1ccccc1	.	.	.	-	.
CCc1c(C)sc2c1CCN(Cc1cccc(OC)c1)C2c1ccccc1 (stereo not drawn)	-	-	-[12.7 µM]	-	-
CCOC(=O)N1CCN(c2c(Nc3ccc4c(c3)OCCO4)c(=O)c2=O)CC1	-	-	?	-	-
SMILES	JMJD2A Tudor	HP1b chromo inh	G9a block	GLS inh	BAZ2B block
COc1ccc(N2CCN(CCCNC(=O)c3ccc(CS(=O)(=O)c4ccc(Cl)cc4)o3)CC2)cc1	-	-	50µM	-	28µM
CC(=O)C1=C(C)NC(SCc2cccc3ccccc23)=C(C#N)C1c1ccco1 (stereo not drawn)	10µM	-	32µM	-	-
NS(=O)(=O)c1cc([C@@]2(O)NC(=O)c3ccccc32)ccc1Cl	.	.	-[21.5 µM]	-	.
COc1cc(/C=C2/C(=O)ON=C2c2ccccc2)ccc1O	-	-	?	-	50µM
CCOc1ccc(C(=O)c2oc3ccccc3c2NC(=O)c2cc(=O)c3ccc(C)cc3o2)cc1	-	-	-	-	-
CCOc1ccc(NC(=O)N(CCCN2CCOCC2)Cc2cccnc2)cc1	-	-	-	-	-
N#Cc1cccc(-c2cc(NCc3ccccc3)ncn2)c1	.	.	-[0.501 µM]	.	.
O=C1NCC(c2ccccc2)C1C(=O)N/N=C\c1ccc(-c2cccc(Cl)c2Cl)o1 (stereo not drawn)	?	-	13µM	-	?
Cc1cccc(N2CCN(Cc3nc(-c4cccc(Oc5ccccc5)c4)oc3C)CC2)n1	45µM	?	40µM	-	?
CC(C)NC[C@H]1CCc2cc(CO)c([N+](=O)[O-])cc2N1	.	.	-[21.5 µM]	-	.
COC(=O)C1=C(C)NC(=O)C1(NC(=O)c1cc(OC)c(OC)c(OC)c1)C(F)(F)F (stereo not drawn)	-	-	-	-	-
COc1ccc(C(=O)N/N=C(\C)c2ccccn2)cc1OC	22µM	-	.	-	7.9µM
O=S(=O)(c1cc(Cl)ccc1Cl)N1CCN2CCCC2C1 (stereo not drawn)	-	-	-	-	-
CCOc1ccc2cc(C3CC(c4ccco4)=NN3S(C)(=O)=O)c(=O)[nH]c2c1 (stereo not drawn)	50µM	?	.	-	-
Cc1ccc(OC(=O)COc2ccccc2)c(-n2nc3ccccc3n2)c1	-	-	-	-	56.2µM
O=S(=O)(c1ccccc1)N1CCN(Cc2ccccc2)CC1	-	-	-	-	-
CCOc1cc(/C=N/Nc2ccc(S(=O)(=O)Nc3ccccc3C(=O)O)cc2[N+](=O)[O-])cc(Cl)c1O	.	.	.	-	.
O=C(NCc1ccco1)c1cnc2n(c1=O)CCS2	-	-	50.1µM	-	-
CCOc1ccccc1NC(=O)C1CCN(S(=O)(=O)c2ccc(OC)c(OC)c2)CC1	-	-	40µM	-	-
COc1ccc(N/C=C/C(=O)c2ccc(Cl)cc2)cc1	-	-	-	-	-
N#Cc1ccc(CN2C(=O)c3ccccc3Sc3ccc(C(=O)OCc4ccco4)cc32)cc1	-	-	-	-	-
CCCC(C(=O)O)N1C(=O)/C(=C2\C(=O)N(C)c3ccccc32)SC1=S (stereo not drawn)	?	-	20µM	?	45µM
CC1Cc2ccccc2N1C(=O)NC1CC(=O)N(c2ccc3c(c2)OCCO3)C1 (stereo not drawn)	-	-	-	-	.
Cc1ccc2nc(SCC(=O)NNC(=O)c3ccccc3)[nH]c2c1	-	-	25µM	-	-
Cc1ccc(-n2nc(C)c(NC(=O)COC(=O)c3ccccc3NCCO)c2C)cc1	-	-	50.1µM	-	-
N#CC1=C(N)Oc2c(oc(CO)cc2=O)C1c1cccs1 (stereo not drawn)	28µM	-	45µM	-	-
CC(=O)N1CCC2(CC1)C/C(=N\NC(=S)Nc1ccccc1F)c1cc(O)ccc1O2	?	?	15.8µM	-	-
c1ccc(CN(CCN(Cc2ccccn2)Cc2ccccn2)Cc2ccccn2)nc1	.	.	-	.	.
O=C(Cc1ccccc1)NS(=O)(=O)c1ccccc1	.	.	.	-	.
